# Assay outcomes from PubChem.
# C diff growth: C. difficile growth inhibitors, primary screen, HTS. Clostridium difficile clinical isolate growth, OD600, 24 h; active compounds read low. growth activity, negative = inhibition, % at 16 µg/mL (by protocol). 86,000 compounds, 0.25% hits;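 active means mean growth activity at or below -80% and every replicate also at or below -80%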;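 further: 0% = DMSO wells and -100% = levofloxacin 16 µg/mL wells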
# * marks the source's active call; other numbers are inactive results; ! = repeats disagree. This is one part of a sample in which hits are shown more often than they occur.
SMILES,C diff growth
C[C@H]1CN([C@@H](C)CO)C(=O)c2cccc(NC(=O)Nc3ccccc3)c2O[C@@H]1CN(C)Cc1ccc(-c2ccccc2)cc1,0
COc1ccc(NC(=O)N(C)C[C@@H]2Oc3ccc(N(C)C)cc3CC(=O)N([C@@H](C)CO)C[C@H]2C)cc1,-3
COc1ccccc1CN1CC[C@H]2[C@H](CO)Nc3ccc(C#Cc4ccccc4)cc3[C@H]21,-100*
CCCNC(=O)Nc1ccc2c(c1)OC[C@@H](C)N(Cc1ccccc1)C[C@@H](C)[C@@H](OC)CN(C)C2=O,0
COCC(=O)N1[C@@H]2c3ccc(/C=C/c4ccccc4)c(=O)n3C[C@H]1[C@H](CO)[C@H]2C(=O)N1CCCCC1,1
N#Cc1ccc(-c2ccc3c(c2)[C@H]2[C@H](CCN2C(=O)c2ccncc2)[C@H](CO)N3)cc1,-80*
COc1ccc(NC(=O)N2[C@@H]3CNC[C@H]2C3c2ccc(-c3ccc(OC)cc3)cc2)cc1 (stereo partly drawn),-11
Fc1ccc(-c2ccc(C3[C@@H]4CN(Cc5cccc(F)c5)C[C@H]3N4)cc2)cc1 (stereo partly drawn),-99*
COc1cccc(-c2ccc(C3[C@@H]4CN(Cc5ccccn5)C[C@H]3N4)cc2)c1 (stereo partly drawn),13
O=C(N[C@H]1CC[C@H](CCn2cc(C3(O)CCCC3)nn2)O[C@H]1CO)C1CCCC1,0
CO[C@@H]1CN(C)C(=O)c2cc(NC(C)=O)ccc2OC[C@@H](C)N(S(C)(=O)=O)C[C@@H]1C,2
O=C(Nc1ccc(Cl)c(Cl)c1)N[C@H]1CC[C@@H](CCn2cc(C3CC3)nn2)O[C@H]1CO,2
CN(C)C(=O)c1cccc(-c2ccc(C3[C@@H]4CN(Cc5cncnc5)C[C@H]3N4)cc2)c1 (stereo partly drawn),-4
C[C@H](CO)N1C[C@H](C)[C@H](CN(C)C(=O)Nc2ccccc2)OCCCC[C@H](C)Oc2ccc(NC(=O)Nc3ccc4c(c3)OCO4)cc2C1=O,-5
CO[C@H]1CN(C)C(=O)c2ccc(NC(=O)Nc3ccc(Cl)c(Cl)c3)cc2OC[C@H](C)NC[C@@H]1C,-99*
O=C(C[C@H]1CC[C@H]2[C@@H](COC[C@@H](O)CN2C(=O)Nc2ccc(C(F)(F)F)cc2)O1)NCC1CCCCC1,-101*!
COc1cccc(CN2C[C@@H]3N[C@H](C2)C3c2ccc(-c3cccc(C#N)c3)cc2)c1 (stereo partly drawn),43
O=C(C[C@@H]1CC[C@@H]2[C@H](COC[C@@H](O)CN2C(=O)Nc2ccc(Cl)cc2)O1)NCC1CCCCC1,32
CCC(=O)N(C)C[C@@H]1Oc2ncc(/C=C/c3ccccc3)cc2C(=O)N([C@@H](C)CO)C[C@@H]1C,-3
Cc1ccc(-c2ccc([C@H]3[C@H]4CN(C(=O)Nc5cccc(F)c5)CCCCN4[C@H]3CO)cc2)cc1,48
Cc1ccc(-c2ccc(C3[C@@H]4CN(Cc5cccnc5)C[C@H]3N4)cc2)cc1 (stereo partly drawn),3
CCNC(=O)[C@H]1[C@H](CO)[C@H]2Cn3c(ccc(-c4ccc(OC)cc4)c3=O)[C@H]2N1Cc1nccs1,-1
CC=Cc1ccc2n(c1=O)C[C@@H]1[C@@H](CO)[C@H](C(=O)NCc3ccccc3F)N[C@H]21 (mixture of isomers),2
COc1ccccc1C#Cc1ccc2c(c1)[C@H]1[C@H](CCN1C(=O)c1ccc(F)cc1)[C@@H](CO)N2,-101*
C[C@H]1CN([C@@H](C)CO)C(=O)c2cc(-c3ccccc3)cnc2O[C@H]1CN(C)Cc1ccc(C(=O)O)cc1,-2
SMILES,C diff growth
CCCC(=O)Nc1ccc2c(c1)C(=O)N(C)C[C@H](OC)[C@H](C)CN(CCC)[C@@H](C)CO2,1
COCC#Cc1ccc([C@H]2[C@H]3CN(C(=O)Nc4ccc(F)cc4)CC(=O)N3[C@H]2CO)cc1,-2
O=C(C[C@H]1CC[C@@H]2[C@H](COC[C@H](O)CN2C(=O)Nc2ccc(Cl)c(Cl)c2)O1)NCc1ccc(F)cc1,-91*
Cc1cccc(-c2ccc([C@H]3[C@H]4CN(C(=O)Cc5ccccn5)CC(=O)N4[C@H]3CO)cc2)c1,0
C[C@@H]1CCCCO[C@@H](CN(C)S(=O)(=O)c2cn(C)cn2)[C@@H](C)CN([C@@H](C)CO)C(=O)c2cc(NC(=O)CCC(F)(F)F)ccc2O1,6
C[C@@H]1CN([C@@H](C)CO)C(=O)c2cc(C#CCC3CCCC3)cnc2O[C@H]1CN(C)S(=O)(=O)c1cccs1,-1
COc1ccc(S(=O)(=O)Nc2ccc3c(c2)C(=O)N([C@H](C)CO)C[C@H](C)[C@@H](CN(C)C(=O)Nc2ccc4c(c2)OCO4)OCCCC[C@@H](C)O3)cc1,-6
C[C@@H]1CN([C@@H](C)CO)C(=O)Cc2cc(NC(=O)Nc3ccc(C(F)(F)F)cc3)ccc2O[C@H]1CN(C)Cc1ccncc1,16
C/C=C/c1ccc([C@@H]2[C@@H](C#N)N(C(=O)NC3CCCCC3)[C@@H]2CO)cc1,-5
C[C@H](NC(=O)C[C@@H]1C[C@H]2c3cc(N(C)C)ccc3O[C@H]2[C@H](CO)O1)c1ccccc1,-5
COc1ccc(NC(=O)Nc2ccc3c(c2)C(=O)N([C@H](C)CO)C[C@H](C)[C@H](CN(C)Cc2ccc(C(F)(F)F)cc2)OCCCC[C@@H](C)O3)cc1,12
COc1ccc(S(=O)(=O)Nc2ccc3c(c2)C(=O)N([C@H](C)CO)C[C@@H](C)[C@@H](CN(C)Cc2ccc(Cl)c(Cl)c2)OCCCC[C@H](C)O3)cc1,5
